TRHR enhancer: allosteric enhancers of human TRH receptor; enhancement, % at 2 µM; P34981; 0.66% of 360,000 active; TRHR cells, fluo-8 calcium fluorescence, EC20 TRH enhancement; in the data active means enhancement above about 30%
Target sequence (P34981 whole entry, looked up): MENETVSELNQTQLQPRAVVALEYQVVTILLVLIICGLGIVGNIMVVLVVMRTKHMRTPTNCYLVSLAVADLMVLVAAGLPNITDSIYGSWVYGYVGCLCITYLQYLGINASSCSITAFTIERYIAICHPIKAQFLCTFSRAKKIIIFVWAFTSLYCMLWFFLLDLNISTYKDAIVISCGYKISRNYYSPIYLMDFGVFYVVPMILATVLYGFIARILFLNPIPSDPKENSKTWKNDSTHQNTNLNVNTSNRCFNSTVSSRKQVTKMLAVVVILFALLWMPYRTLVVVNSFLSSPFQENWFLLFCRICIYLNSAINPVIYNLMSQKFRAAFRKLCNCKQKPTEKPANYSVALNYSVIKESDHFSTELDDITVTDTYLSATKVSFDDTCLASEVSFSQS
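Enhancer read-out: after compound pinning and an initial kinetic agonist-mode read, an EC20 of TRH (10 nM final) was injected and fluo-8 calcium signal (Ex 480/Em 530) followed at 1 s/cycle for 100 cycles in TRHR-expressing cells.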
TRHR ag: agonists of human TRH receptor; P34981; TRHR cells, calcium flux fluo-8, FDSS agonist mode; activation, % at 2 µM; 0.18% of 360,000 active; AID 493084
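TRHR-expressing cells, plated overnight in medium with 10% serum, were loaded with fluo-8 calcium dye at room temperature. After a 10 s baseline, library compound was pin-added and calcium release was recorded kinetically (ex 480/em 530) as agonist response.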
D1 antag: blocks dopamine activation of the human D1 receptor | 3.2% of 360,000 active | AID 504652 | activity change, negative = inhibition, % at 10 µM | HEK293 TREx D1 cells, calcium flux, dopamine EC80; active compounds read low | P21728; in the data active means activity change below about -30%
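Kinetic fluorescence of a calcium dye serves as the read-out. D1-expressing Hek293 Trex cells, induced overnight at 30 C, are exposed to compound for 180 s before an EC80 dopamine addition, then read 180 s further.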
D1 agonist: activates the human D1 dopamine receptor; activation, % at 2 µM; HEK293 T-REx D1 cells, calcium flux, agonist mode; 1% of 360,000 active; AID 504660
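Agonism was scored from calcium flux recorded over 180 s (1 read/s) after pintool compound addition, following a 10-cycle baseline. Cells were inducible force-coupled HEK293 TREx D1, plated overnight at 30 C and loaded with no-wash calcium dye.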
D1 potentiator: potentiators of human D1 dopamine receptor; potentiation, % at 10 µM; P21728; HEK293 TREx D1 cells, calcium flux, dopamine EC20 potentiation; 0.036% of 360,000 active; in the data active means potentiation above about 30%
Each line names hits and unclear results; the compound was inactive in the other large screens; ! = repeats disagree. Compounds with a hit are over-represented: about 4.7% of the library has one in this group of screens. Unless noted, no stated cut-off is given here; in the data, active means activation above about 30%; inactive means the rest.

N#Cc1ccccc1NC(=O)c1cc2c(=O)n3ccccc3nc2s1	none
CCCS(=O)(=O)N1CCCC(C(=O)NCCCOCC)C1 (stereo not given)	none
O=C(CSc1ccccn1)Nc1ccc2ccccc2c1	none
COc1ccc(C2/C=C\CN(C(=O)C3CCCC3)[C@H](Cc3ccccc3)C(=O)N2Cc2ccc(F)cc2)cc1 (stereo not given in full)	D1 antag -37
C/C=C/c1ccc(OCC(=O)Nc2ccncc2)c(OC)c1	none
CC(C)Cc1nnc(NC(=O)C2CCCC2)s1	none
CCN(CC)c1ccc(NC(=O)CCS(=O)(=O)c2ccc(Br)cc2)c(C)c1	none
Cc1cc(C)nc(Nc2ncc(O)n2-c2ccc(C)c(C)c2)n1	none
CCOC(=O)c1ccc(NC(=O)N2CCc3ccccc32)cc1	none
COc1cccc(N2CCN(C3=NS(=O)(=O)C(c4ccc(C)cc4)=C3C)CC2)c1	none
CC(C)(C)c1nnc2sc(SCC(=O)NCc3ccco3)nn2c1=O	D1 antag -32 (no result: D1 potentiator)
O=[N+]([O-])c1ccc(COc2ccccc2/C=N/O)cc1	D1 antag -49
Nc1cnn(Cc2ccc(F)cc2)c1	none
CCCn1nc(C(=O)NCc2ccccn2)c2ccccc2c1=O	D1 antag -39
CC(Sc1nncn1C)C(=O)Nc1ccc(N2CCCCC2)cc1 (stereo not given)	D1 antag -35
O=C(c1cc2ncc(CCCl)cn2n1)N1CCCCCC1	D1 antag -48
O=C(N/C(=C\c1cccnc1)C(=O)N1CCOCC1)c1ccco1	D1 antag -33
Cc1cc(Cl)ccc1C(=O)C1CCCN(C(=O)c2cscn2)C1 (stereo not given)	none
Cc1cccc(C)c1NC(=O)c1c[nH]c2ccccc12	D1 antag -48
CCOC(=O)c1ccccc1NC(=O)Cn1ncc2c1-c1ccccc1OC2	none
O=C(O)c1cc2ccc3cccc4ccc(c1)c2c34	none
O=C(CCS(=O)(=O)c1ccccc1F)Nc1ccc(N2CCN(Cc3ccccc3)CC2)cc1	D1 antag -39
COc1cccc(NC(=O)CN(C)C(C)C(=O)Nc2ccc(S(=O)(=O)N3CCCC3)cc2)c1 (stereo not given)	D1 antag -33.6
COc1ccc(NC(=O)c2oc3ccc(S(=O)(=O)N4CCC5(CC4)OCCO5)cc3c2C)cc1Cl	none
O=C(NNC(=O)c1cc([N+](=O)[O-])ccc1Cl)c1cccnc1	none
CCOC(=O)Cc1csc(NC(=O)Cc2ccc(Br)cc2)n1	D1 antag -36.8
Cc1ccc(NC(=O)Cn2c(=O)n(CC(=O)NCCc3ccccc3)c(=O)c3ccccc32)cc1	none
COc1cc(/C=N/NS(=O)(=O)c2ccc3ccccc3c2)ccc1OCc1ccc(C(=O)O)cc1	D1 antag -30
CCC(=O)NC(c1ccc(C)s1)c1cc(Cl)c2cccnc2c1O (stereo not given)	D1 antag -58
COc1ccccc1CN(C)S(=O)(=O)c1cccs1	none
O=C(NCc1ccccn1)NC12CC3CC(CC(C3)C1)C2	D1 antag -82.3
Cc1ccc(C)c(-n2c(CCC(=O)O)ccc2-c2ccc(Cl)cc2)c1	D1 antag -32
CC(C)(C)/C=N/NC(=O)CNC(=O)c1ccc2c(c1)OCCO2	none
Cc1cc(SCC(=O)OCC(=O)NCc2ccc3c(c2)OCO3)c(C)cc1Br	D1 antag -38
CC1CCN(CCCn2c(=S)[nH]c3c(sc4ccccc43)c2=O)CC1	none
Oc1[nH]c2ccccc2c1N=NC(=S)NCCc1ccccc1	D1 antag -30
Cc1[nH]c(=O)[nH]c(=O)c1S(=O)(=O)N1CCCC(C(=O)NCCc2ccc(Cl)cc2)C1 (stereo not given)	D1 antag -35
O=C(/C=C/c1cccc(F)c1)NCc1ccc2c(c1)OCO2	D1 antag -35
O=C(C[n+]1cccc(CNC(=O)c2ccc(OC(F)F)cc2)c1)Nc1cc(C(F)(F)F)ccc1Cl	none
Clc1ccc(SCCCCN2CCNCC2)cc1	D1 antag -45, D1 agonist 120
COc1ccc(-c2noc(-c3cc(C(C)C)[nH]n3)n2)cc1	none
Cc1[nH]c(C)c(S(=O)(=O)NCc2ccc(F)cc2)c1C(=O)N1CCCCC1	none
N#Cc1ccc(OCC(=O)N2CCN(C(=O)c3ccco3)CC2)cc1	D1 antag -35
